PubChem BioAssay (NCATS)
Records with an inconclusive call do not appear. The source made the active and inactive calls. Calls come from the whole dose curve; as a rule, active = well fitted cell-killing curve with a large enough effect; inconclusive = small, poorly fitted or top-dose-only effect, or effect the other way; inactive = flat fitted curve, though single readings scatter.

Experiments:
Test in all cases: Primary qHTS to identify gynecologic anti-cancer compounds using libraries of approved drugs and bioactive compounds (AID 1345084); note: nearly all actives have a fitted effect of over 55% in size
C33A = conditions: Gynecologic cancer cell panel viability, ATPlite luminescence, 48 h; series mostly up to 57.5 µM
In short: (§1)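 Cells, 1,000 per well, plated 16 h, then exposed 48 h at 37 C to compounds. Viability by ATPlite luminescence after 15 min at room temperature.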

CAOV3 = conditions: Gynecologic cancer cell panel viability, ATPlite luminescence, 48 h; series mostly up to 57.5 µM
In short: as §1

CASKI = conditions: Gynecologic cancer cell panel viability, ATPlite luminescence, 48 h; series mostly up to 57.5 µM
In short: as §1

Es-2 = conditions: Gynecologic cancer cell panel viability, ATPlite luminescence, 48 h; series mostly up to 57.5 µM
In short: as §1

HeLa = conditions: Gynecologic cancer cell panel viability, ATPlite luminescence, 48 h; series mostly up to 57.5 µM
In short: as §1

Hek293T = conditions: Gynecologic cancer cell panel viability, ATPlite luminescence, 48 h, control line for the selectivity index; series mostly up to 57.5 µM
In short: as §1

JEG-3 = conditions: Gynecologic cancer cell panel viability, ATPlite luminescence, 48 h; series mostly up to 57.5 µM
In short: as §1

PA-1 = conditions: Gynecologic cancer cell panel viability, ATPlite luminescence, 48 h; series mostly up to 57.5 µM
In short: as §1

OV90 = conditions: Gynecologic cancer cell panel viability, ATPlite luminescence, 48 h; series mostly up to 57.5 µM
In short: as §1
% is set by controls: 0 for no effect and ±100 for the full control effect.

O=C(NC[C@H](O)CN1CCc2ccccc2C1)c1ccnc(NC2CCC2)c1
inactive: Potency (C33A) | Potency (CAOV3) | Potency (CASKI) | Potency (Es-2) | Potency (HeLa) | Potency (Hek293T) | Potency (JEG-3) | Potency (PA-1)

Cc1ccnc(NC(=O)C(C)c2cccc(C(=O)c3ccccc3)c2)c1 (stereo not drawn)
inactive: Potency (C33A) | Potency (CAOV3) | Potency (CASKI) | Potency (Es-2) | Potency (HeLa) | Potency (Hek293T) | Potency (JEG-3) | Potency (OV90) | Potency (PA-1)

COc1ccc(CNCc2cccc3ccccc23)cc1
inactive: Potency (C33A) | Potency (CAOV3) | Potency (CASKI) | Potency (Es-2) | Potency (HeLa) | Potency (Hek293T) | Potency (JEG-3) | Potency (PA-1)

C[C@@H]1O[C@@H](O[C@H]2[C@H](O[C@H]3CC[C@@]4(C)C(CC[C@]5(C)C4C=C[C@]46OC[C@@]7(CCC(C)(C)C[C@H]74)[C@@H](O[C@@H]4O[C@@H](C)[C@H](O)[C@@H](O)[C@H]4O)C[C@]65C)[C@]3(C)CO)O[C@H](CO)[C@@H](O)[C@@H]2O[C@@H]2O[C@H](CO)[C@@H](O)[C@H](O)[C@H]2O)[C@H](O)[C@H](O)[C@H]1O (stereo partly drawn)
inactive: activity change, negative = cytotoxicity (C33A) -27.7% [at 11.6 µM] | activity change, negative = cytotoxicity (CAOV3) 9.8% [at 11.6 µM] | activity change, negative = cytotoxicity (CASKI) -9.63% [at 11.6 µM] | activity change, negative = cytotoxicity (Es-2) -13.3% [at 11.6 µM] | activity change, negative = cytotoxicity (HeLa) 21.7% [at 11.6 µM] | activity change, negative = cytotoxicity (Hek293T) -8.24% [at 11.6 µM] | activity change, negative = cytotoxicity (JEG-3) -15.7% [at 11.6 µM] | activity change, negative = cytotoxicity (PA-1) 2.51% [at 11.6 µM]

O=C(OC1CN2CCC1CC2)N1CCc2ccccc2C1c1ccccc1 (stereo not drawn)
inactive: Potency (C33A) | Potency (CAOV3) | Potency (CASKI) | Potency (Es-2) | Potency (HeLa) | Potency (Hek293T) | Potency (JEG-3) | Potency (PA-1)

C=CCC1=C[C@]2(OC)[C@H](C)[C@@H](c3ccc4c(c3)OCO4)O[C@]2(OC)CC1=O
inactive: Potency (C33A) | Potency (CAOV3) | Potency (CASKI) | Potency (Es-2) | Potency (HeLa) | Potency (Hek293T) | Potency (JEG-3) | Potency (OV90) | Potency (PA-1)

O=C(O)c1cccc(-c2ccc(-c3cn(C(=O)N4CCCCC4Cc4ccccc4)nn3)cc2)c1 (stereo not drawn)
inactive: Potency (C33A) | Potency (CAOV3) | Potency (CASKI) | Potency (Es-2) | Potency (HeLa) | Potency (Hek293T) | Potency (JEG-3) | Potency (OV90) | Potency (PA-1)

O=C1COC2(CCN(S(=O)(=O)c3ccc(-c4ccc5cccnc5c4)cc3)CC2)CN1C1CC1
inactive: Potency (C33A) | Potency (CAOV3) | Potency (CASKI) | Potency (Es-2) | Potency (HeLa) | Potency (Hek293T) | Potency (JEG-3) | Potency (PA-1)

CCC(CC)(NC(=O)C(C)C)C(=O)N[C@@H](CCCN=C(N)N)C(=O)NC1(C(=O)NC(c2ccc(F)cc2)c2ccc(F)cc2)CCCC1
inactive: Potency (C33A) | Potency (CAOV3) | Potency (CASKI) | Potency (Es-2) | Potency (HeLa) | Potency (Hek293T) | Potency (JEG-3) | Potency (PA-1)

COC1=CC(=O)C=C(C)C12Oc1c(Cl)c(OC)cc(OC)c1C2=O (stereo not drawn)
inactive: Potency (C33A) | Potency (CAOV3) | Potency (CASKI) | Potency (Es-2) | Potency (HeLa) | Potency (Hek293T) | Potency (JEG-3) | Potency (OV90) | Potency (PA-1)

COC(=O)c1ccc2c(c1)nc(NC(=O)c1ccccc1)n2CCCc1ccccc1
inactive: Potency (C33A) | Potency (CAOV3) | Potency (CASKI) | Potency (Es-2) | Potency (HeLa) | Potency (Hek293T) | Potency (JEG-3) | Potency (OV90) | Potency (PA-1)

O=C(NCCN1CCC(n2c(=O)[nH]c3ccccc32)CC1)c1ccc2ccccc2c1
inactive: Potency (C33A) | Potency (CAOV3) | Potency (CASKI) | Potency (Es-2) | Potency (HeLa) | Potency (Hek293T) | Potency (JEG-3) | Potency (PA-1)

Fc1ccc(-c2nc(-c3ccccc3F)[nH]c2-c2ccncc2)cc1
inactive: Potency (C33A) | Potency (CAOV3) | Potency (CASKI) | Potency (Es-2) | Potency (HeLa) | Potency (Hek293T) | Potency (JEG-3) | Potency (PA-1)

Cc1ccc(S(=O)(=O)N2CCC[C@H]2c2ccc(F)cc2)cc1
inactive: Potency (C33A) | Potency (CAOV3) | Potency (CASKI) | Potency (Es-2) | Potency (HeLa) | Potency (Hek293T) | Potency (JEG-3) | Potency (PA-1)

CCC/C=C/C=C/C1CC(O)C2(O)C(=O)OCC12 (stereo not drawn)
inactive: Potency (C33A) | Potency (CAOV3) | Potency (CASKI) | Potency (Es-2) | Potency (HeLa) | Potency (Hek293T) | Potency (JEG-3) | Potency (OV90) | Potency (PA-1)

CN1CCN(S(=O)(=O)c2ccc(-c3cnc(N)c(C(=O)Nc4cccnc4)n3)cc2)CC1
inactive: Potency (C33A) | Potency (CAOV3) | Potency (CASKI) | Potency (Es-2) | Potency (HeLa) | Potency (Hek293T) | Potency (OV90)

COc1cc2nc(C3CC3)nc(N3CCN(c4ccccc4OC)CC3)c2cc1OC
inactive: Potency (C33A) | Potency (CAOV3) | Potency (CASKI) | Potency (Es-2) | Potency (HeLa) | Potency (Hek293T) | Potency (JEG-3) | Potency (OV90) | Potency (PA-1)

Cc1cc(CS(=O)(=O)c2ccccc2)cc(OCc2ccc(CN3CCCC3CO)cc2)c1 (stereo not drawn)
inactive: Potency (C33A) | Potency (CAOV3) | Potency (CASKI) | Potency (Es-2) | Potency (HeLa) | Potency (Hek293T) | Potency (JEG-3) | Potency (PA-1)

Cc1csc(N(C(=O)CSc2ccc(-c3ccccc3)nn2)C2CC2)n1
inactive: Potency (C33A) | Potency (CAOV3) | Potency (CASKI) | Potency (Es-2) | Potency (HeLa) | Potency (Hek293T) | Potency (JEG-3) | Potency (PA-1)
